Here are results for twelve molecules from PubChem BioAssay.

Activity calls are given as the source filed them.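 The calls were made as follows, unless noted: active = inhibition of the reporter signal at or above 50%; inactive = inhibition below 50%.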

The nature of assay [1]: inhibitors of TNFa-induced NFkB p65 translocation, primary screen, imaging, HUVEC, MLSMR starter and 10KST1 sets (AID 438;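 active = inhibition above 20% together with a positive visual image hit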;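 also: compound added about 3h40 before a 20 min TNFalpha stimulation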;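 as to inhibition: signal is the nuclear over cytoplasmic p65 intensity ratio per well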). The following applies: HUVEC TNFa-induced p65 nuclear translocation; cell count: measured here: nuclei count (cytotoxicity indicator), at 2.08 µM; inhibition: at 2 µM, stronger effect = higher value, 0% TNFa-plus-vehicle, 100% no-TNFa wells.
Assay [2] in a line: inhibitors of mutant huntingtin aggregation, primary screen, imaging, exon1htt(103Q)mCFP cells, high-content imaging (AID 483;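 active = visual image review flags a hit and inhibition of aggregation exceeds 20%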;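 also: compound exposure lasted 3 days before fixation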;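 as to nuclei count: percent of the per-plate median nuclei count of sample wells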). Conditions: exon1htt(103Q)mCFP cell line, aggregate imaging, at 2 µM; inhibition of aggregation: stronger effect = higher value; nuclei count: measured here: cell count, toxicity.
Assay [3] is described as follows: inhibitors of E-selectin induction by TNFa, primary screen, imaging, HUVEC, immunofluorescence, MLSMR starter and 10KST1 sets (AID 487;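 active = visually confirmed hit in the image check and inhibition above 20%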;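 as to inhibition: signal is fraction of cell area covered by stained E-selectin grains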;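 as to nuclei count: 100% = median nuclei count of all wells on the same plate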). Conditions: HUVEC TNFalpha-induced E-selectin immunofluorescence imaging, at 2 µM; inhibition: stronger effect = higher value; nuclei count: measured here: cell number, toxicity.
The target in assay [4] is Voltage-gated potassium channel subunit beta-2 (Rattus norvegicus) (UniProt P62483). Put plainly: KvBeta enzyme negative modulators, primary screen, biochemical, NADPH fluorescence (AID 622;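 active = fluorescence slope higher than the sample average by over 3 SD, cut at about -0.22 in these data, passing the limit was not always enough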;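 also: slope of raw intensity against log time taken from 70 to 1610 s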). Conditions: recombinant KvBeta, 4-cyanobenzaldehyde reduction, at 10 µM, stronger effect = higher value.
Assay [5] has the same target. Put plainly: KvBeta positive modulators, primary screen, biochemical, NADPH fluorescence (AID 623;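 active = NADPH fluorescence slope more negative than the mean of all samples by about 3 SD, 99.7% confidence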;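 also: fluorescence intensity change per second fitted from 20 to 320 s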). Conditions: Recombinant KvBeta, NADPH fluorescence decrease slope, 10 min; at 10 µM; stronger effect = lower value.
Assay [6] addresses Alpha-2C adrenergic receptor (Homo sapiens) (UniProt P18825). Description: modulators of alpha2C/GIRK thallium flux, primary screen, cell-based, HEK293 alpha2C/GIRK1/2 (AID 624;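 active = fluorescence slope after compound addition differing from the mean of all screened samples at 99.7% confidence, in either direction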;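 also: slope of fluorescence ratio to pre-addition baseline per second over 15 to 24 s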). The following applies: thallium flux BTC fluorescence, at 10 µM, actives lie on both sides.
A short description of assay [7]: inhibitors of Sendai virus-induced IRF3 signaling, primary screen, TLR/RLR signaling modifier project, cell-based, Sendai virus stimulus, luciferase, 10K MLSCN set (AID 602276;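 active = inhibition at or above 50% at 10 µM; inactive = inhibition below 50%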;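 also: firefly luciferase from ISG56 promoter only with Renilla not read in this screen; 0% = Sendai virus plus DMSO and 100% = medium plus DMSO without virus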). The following applies: HEK293 RL24 IRF3 luciferase reporter, at 10 µM, stronger effect = higher value.
Assay [8] in a line: inhibitors of poly I:C-induced TLR3 signaling, primary screen, cell-based, poly I:C stimulus, luciferase, 10K MLSCN set (AID 602277). The following applies: HEK293-TLR3 RL24 IRF3 luciferase reporter, at 10 µM, stronger effect = higher value. For orientation: Reporter assays use an easily measured gene product as a stand-in for the process of interest.

Sequence of Voltage-gated potassium channel subunit beta-2 (Rattus norvegicus) (P62483 whole entry, looked up): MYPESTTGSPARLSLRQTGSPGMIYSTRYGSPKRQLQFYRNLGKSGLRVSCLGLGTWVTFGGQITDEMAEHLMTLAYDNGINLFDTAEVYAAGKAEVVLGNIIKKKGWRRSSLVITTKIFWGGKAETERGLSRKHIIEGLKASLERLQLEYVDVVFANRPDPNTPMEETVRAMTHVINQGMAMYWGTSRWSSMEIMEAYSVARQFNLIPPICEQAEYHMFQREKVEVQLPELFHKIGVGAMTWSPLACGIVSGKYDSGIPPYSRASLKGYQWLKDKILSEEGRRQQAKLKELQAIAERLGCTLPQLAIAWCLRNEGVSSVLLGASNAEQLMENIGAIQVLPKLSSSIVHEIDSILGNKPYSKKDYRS
Sequence of Alpha-2C adrenergic receptor (Homo sapiens) (P18825 whole entry, looked up): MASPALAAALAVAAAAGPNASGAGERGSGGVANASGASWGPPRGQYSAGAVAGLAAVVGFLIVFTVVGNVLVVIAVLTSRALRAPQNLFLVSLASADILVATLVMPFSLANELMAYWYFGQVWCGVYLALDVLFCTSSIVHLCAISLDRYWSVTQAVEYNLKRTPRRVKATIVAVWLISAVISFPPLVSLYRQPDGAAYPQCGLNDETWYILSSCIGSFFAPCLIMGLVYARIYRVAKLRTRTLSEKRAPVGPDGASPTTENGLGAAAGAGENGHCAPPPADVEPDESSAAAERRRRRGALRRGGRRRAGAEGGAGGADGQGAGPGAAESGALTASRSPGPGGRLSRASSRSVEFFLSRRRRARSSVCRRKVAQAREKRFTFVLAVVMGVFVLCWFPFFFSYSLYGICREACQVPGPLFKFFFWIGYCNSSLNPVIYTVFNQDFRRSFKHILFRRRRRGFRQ

As to `Cc1ccc2c(c1)NC(=O)C(CC(=O)NCCN(CC(C)C)CC(C)C)O2` (configuration not stated), the cell count in assay [1] amounted to 659. The inhibition in assay [1] is 4.4% (inactive); in assay [3] it was -11% (inactive); in assay [7], -16.7% (inactive); in assay [8], -6.31% (inactive). In addition, in assay [2], the inhibition of aggregation is 7.8% (inactive). The results for the nuclei count in assay [2] and in assay [3] were 102% and 125%, respectively. The fluorescence slope in assay [4] was -0.584 (inactive). In assay [5], the NADPH fluorescence slope is 6e-06 (inactive). Besides, the slope in assay [6] is 0.00608 (inactive).

For the molecule `Cc1cccc(N2CCN(C(=O)Cn3nc(Cc4ccncc4)c4ccccc4c3=O)CC2)c1C`, the cell count in assay [1] is 895. For the same molecule, the inhibition was -5.5% (inactive) in assay [1], -72% (inactive) in assay [3], 4.52% (inactive) in assay [7] and 5.5% (inactive) in assay [8]. Further, the inhibition of aggregation in assay [2] was 14.3% (inactive). The nuclei count in assay [2] came out at 103%; in assay [3], 118%. The fluorescence slope in assay [4] is -0.563 (inactive). The NADPH fluorescence slope in assay [5] was -4.2e-05 (inactive). For the same molecule, in assay [6], the slope is 0.00577 (inactive).

`CCSc1nnc(NC(=O)CSc2nnc(Cc3cccn3C)n2-c2ccc(C)cc2)s1`: the cell count in assay [1] came out at 601. The inhibition in assay [1] was -12.3% (inactive); in assay [3], 16.8% (inactive); in assay [7], 3.74% (inactive); in assay [8], 10.5% (inactive). Besides, in assay [2], the inhibition of aggregation is -2.6% (inactive). The nuclei count was 112% in assay [2] and 75.5% in assay [3]. For the same molecule, the fluorescence slope in assay [4] was -0.596 (inactive). In addition, the NADPH fluorescence slope in assay [5] is 1.3e-06 (inactive). Moreover, in assay [6], the slope is 0.00655 (inactive).

In the case of `Cc1cc(C)n(-c2cc(N3CCOCC3)nc(-c3ccccc3)n2)n1`, in assay [1], the cell count was 323. The inhibition in assay [1] was -14% (inactive); in assay [3], -59.2% (inactive); in assay [7] it was 6.61% (inactive); in assay [8], 12.6% (inactive). Also, the inhibition of aggregation in assay [2] was -20.5% (inactive). Further, the values for the nuclei count in assay [2] and in assay [3] were 105% and 114%, respectively. The fluorescence slope in assay [4] was -0.385 (inactive). Besides, in assay [5], the NADPH fluorescence slope was -1.3e-05 (inactive). Besides, the slope in assay [6] was 0.00416 (inactive).

With `CNc1nnc(-c2cccc(N(C)C)c2)s1`, the cell count in assay [1] came to 742. In addition, the inhibition is -5.1% (inactive) in assay [1], -67.7% (inactive) in assay [3], -27.7% (inactive) in assay [7] and -96.6% (inactive) in assay [8]. Further, in assay [2], the inhibition of aggregation is -2.3% (inactive). Moreover, the nuclei count in assay [2] turned out to be 102%; in assay [3], 91.1%. Moreover, the fluorescence slope in assay [4] was -0.135 (active). Also, the NADPH fluorescence slope in assay [5] was -7.2e-06 (inactive). In assay [6], the slope is 0.00491 (inactive).

Turning to `Cc1cc(C)nc(SC2=CS(=O)(=O)c3ccccc32)n1`, the cell count in assay [1] came to 409. In addition, the inhibition in assay [1] was 4.2% (inactive); in assay [3] it was -15.3% (inactive); in assay [7], 9.85% (inactive); in assay [8], -5.16% (inactive). Besides, the inhibition of aggregation in assay [2] is -0.8% (inactive). The nuclei count in assay [2] was 107%; in assay [3], 95.9%. In addition, in assay [4], the fluorescence slope is -0.358 (inactive). The NADPH fluorescence slope in assay [5] was 3.3e-05 (inactive). Further, the slope in assay [6] was 0.00592 (inactive).

With `COc1ccc(-n2ncc3c(NCCCN4CCOCC4)ncnc32)cc1`, the cell count in assay [1] worked out at 340. The inhibition in assay [1] was 1.4% (inactive); in assay [3] it was 1.8% (inactive); in assay [7], 44.5% (inactive); in assay [8], 7.05% (inactive). In addition, in assay [2], the inhibition of aggregation is -6.2% (inactive). Also, the values for the nuclei count in assay [2] and in assay [3] were 116% and 118%, respectively. Moreover, the fluorescence slope in assay [4] is -0.59 (inactive). Besides, the NADPH fluorescence slope in assay [5] was -5.4e-05 (inactive). Further, the slope in assay [6] was 0.00402 (inactive).

Turning to `c1cc2c(cc1Cn1cnnn1)OCO2`, in assay [1], the cell count stood at 599. In addition, the inhibition in assay [1] is 2.1% (inactive); in assay [3], 26.6% (inactive); in assay [7] it was 13.3% (inactive); in assay [8], 22.4% (inactive). For the same molecule, in assay [2], the inhibition of aggregation is -6.5% (inactive). Also, the nuclei count was 107% in assay [2] and 87.2% in assay [3]. Also, the fluorescence slope in assay [4] is -0.492 (inactive). In addition, the NADPH fluorescence slope in assay [5] was -6.9e-05 (inactive). For the same molecule, the slope in assay [6] was 0.00714 (inactive).

On to `CCc1c(C)nc2ncnn2c1NCCc1ccc(OC)c(OC)c1`, for which, in assay [1], the cell count is 447. In addition, the inhibition in assay [1] was -1.6% (inactive); in assay [3] it was 7.1% (inactive); in assay [7] it was 8.69% (inactive); in assay [8], -1.81% (inactive). The inhibition of aggregation in assay [2] was -8% (inactive). Moreover, the nuclei count in assay [2] came to 95.4%; in assay [3], 97.7%. Moreover, the fluorescence slope in assay [4] was -0.323 (inactive). In addition, the NADPH fluorescence slope in assay [5] is -7.8e-05 (inactive). Further, the slope in assay [6] was 0.00477 (inactive).

On to `COc1cccc(NC(=O)CSc2nnc(-c3cc(-c4ccccn4)nc4ccccc34)o2)c1`, for which the cell count in assay [1] came out at 578. Also, the inhibition in assay [1] was -14.5% (inactive); in assay [3], -102% (inactive); in assay [7] it was 1.87% (inactive); in assay [8], 0.453% (inactive). The inhibition of aggregation in assay [2] is -14.5% (inactive). In addition, the results for the nuclei count in assay [2] and in assay [3] were 112% and 141%, respectively. For the same molecule, the fluorescence slope in assay [4] was -0.57 (inactive). Besides, the NADPH fluorescence slope in assay [5] was -2e-06 (inactive). Further, the slope in assay [6] was 0.00553 (inactive).

`O=C(NCc1ccc2c(c1)OCO2)C1CCC(CNS(=O)(=O)c2ccccc2)CC1` (configuration not stated): the cell count in assay [1] amounted to 316. The inhibition in assay [1] is 8.9% (inactive); in assay [3], -4.9% (inactive); in assay [7] it was 11.6% (inactive); in assay [8] it was 26.6% (inactive). Besides, the inhibition of aggregation in assay [2] is -31.1% (inactive). Moreover, the nuclei count in assay [2] stood at 111%; in assay [3], 116%. Besides, the fluorescence slope in assay [4] is -0.489 (inactive). Also, in assay [5], the NADPH fluorescence slope is 1.3e-05 (inactive). Further, the slope in assay [6] is 0.00655 (inactive).

Take `CCN(CC)S(=O)(=O)c1ccc2oc(C(=O)N3CCOCC3)c(C)c2c1`: in assay [1], the cell count amounted to 638. Further, the inhibition in assay [1] is -12% (inactive); in assay [3], -96.2% (inactive); in assay [7], -1.83% (inactive); in assay [8] it was 2.02% (inactive). Besides, the inhibition of aggregation in assay [2] was 5.2% (inactive). Further, the nuclei count in assay [2] turned out to be 107%; in assay [3], 92.5%. Also, the fluorescence slope in assay [4] was -0.543 (inactive). Moreover, in assay [5], the NADPH fluorescence slope is -2.8e-06 (inactive). The slope in assay [6] is 0.00418 (inactive).

As a reminder, the inhibition is the drop in the measured response relative to a control, in per cent.
